Rows were chosen to be rich in hits. Some 2.7% of all compounds tested hit in one or more screens of this group.
PfGluPho inh: PfG6PD (Plasmodium falciparum) enzyme inhibition | PfGluPho enzyme, NADPH resazurin-diaphorase fluorescence | inhibition, % at 20 µM | 350,000 tested, 0.78% active | AID 504690;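 active means inhibition reaching at least a set limit at 20 µM in the primary screen, cut at about 59% in these data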;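 further: 0% = DMSO wells with substrate and 100% = DMSO wells lacking glucose-6-phosphate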
FAS TE block: FAS thioesterase (human) inhibition; P49327; recombinant FAS-TE, OMFH fluorogenic substrate, fluorescence endpoint; inhibition, % at 15 µM; 360,000 tested, 0.67% active; AID 602261;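 active means compounds whose normalised, plate-corrected inhibition of enzyme fluorescence in the single-dose primary screen is 50% or more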;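 further: 0% = DMSO with enzyme and 100% = substrate without enzyme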
KLK7 zymogen act: activators of human kallikrein-7 zymogen | activation, % at 7 µM | AID 652039 | 370,000 tested, 0.9% active | P49862 | purified proKLK7, EDANS-DABCYL substrate fluorescence; 100% is mature enzyme control, 0% vehicle;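 active means activation above the mean of all tested compounds plus 3 SD, computed per campaign excluding outliers beyond control limits, cut at about 13% in these data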
Neddyl block: blocks human cullin neddylation; P61081+Q13564; TR-FRET cullin neddylation, biochemical; calls only at 25 µM; 360,000 tested, 0.58% active; AID 651699; in the data active means inhibition above about 36%
Target sequence (P61081 whole entry, looked up): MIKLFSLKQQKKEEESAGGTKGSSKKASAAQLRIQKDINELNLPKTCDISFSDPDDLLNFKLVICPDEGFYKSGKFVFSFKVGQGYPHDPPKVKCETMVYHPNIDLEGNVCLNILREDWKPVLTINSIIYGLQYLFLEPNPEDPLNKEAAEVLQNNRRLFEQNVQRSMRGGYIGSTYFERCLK
Target sequence (Q13564 whole entry, looked up): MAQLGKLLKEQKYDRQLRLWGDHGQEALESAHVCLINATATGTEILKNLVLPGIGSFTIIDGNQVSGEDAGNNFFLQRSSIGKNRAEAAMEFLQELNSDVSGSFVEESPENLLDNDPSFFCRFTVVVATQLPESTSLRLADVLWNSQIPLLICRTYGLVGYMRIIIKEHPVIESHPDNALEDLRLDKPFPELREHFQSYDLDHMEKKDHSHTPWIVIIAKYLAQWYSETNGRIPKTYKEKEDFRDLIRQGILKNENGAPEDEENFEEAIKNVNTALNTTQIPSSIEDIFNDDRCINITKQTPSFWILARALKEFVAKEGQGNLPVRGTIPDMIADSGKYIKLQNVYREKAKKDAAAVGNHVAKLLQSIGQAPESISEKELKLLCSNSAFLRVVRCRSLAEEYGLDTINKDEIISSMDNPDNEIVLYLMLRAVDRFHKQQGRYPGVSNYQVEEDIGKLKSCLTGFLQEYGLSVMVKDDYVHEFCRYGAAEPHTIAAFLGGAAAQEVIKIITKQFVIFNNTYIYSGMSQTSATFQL
FAS-TE inh conf: confirmation of human fatty acid synthase thioesterase inhibitors; AID 624325; shares compounds with FAS TE block; recombinant FAS-TE, OMFH fluorogenic substrate, fluorescence; 2,300 tested, 45% active; inhibition, % at 15 µM;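 active means compounds inhibiting the enzyme by at least 50% at 15 µM in any one of the replicates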;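 further: 0% = enzyme with DMSO only and 100% = wells lacking enzyme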
* marks the source's active call; other numbers are inactive results; i = inactive; x = no result shown.

SMILES | PfGluPho inh | FAS TE block | KLK7 zymogen act | Neddyl block | FAS-TE inh conf
CC(=O)Oc1ccccc1C(=O)Nc1ccccc1 | 2 | -1 | 3 | i | x
COc1ccc(-c2csc3nc(-c4ccccc4OC)oc(=O)c23)cc1 | 13 | 63* | -1 | i | 42
CCOC(=O)c1cc(-c2ccccc2)sc1NC(=O)C(C)N1C(=O)c2ccccc2C1=O (stereo unspecified) | 21 | 57* | 1 | i | -2
CCN1CCN(C(=S)Nc2ccc3nc(N4CCN(CC)CC4)cc(C)c3c2)CC1 | 2 | -13 | 8 | i | x
C/C(=N/NC(=O)c1cccnc1)c1cccc(O)c1 | x | x | 0 | x | x
Cc1cc([N+](=O)[O-])nn1CC(=O)N/N=C/c1ccccc1Br | 9 | 63* | -1 | i | 68*
O=C(Nc1cccc(C(=O)O)c1)/C(=C\c1ccc2c(c1)OCO2)NC(=O)c1ccccc1Br | -26 | -7 | 0 | i | x
COc1ccc2[nH]c(C)c(C(=O)CN3CCOCC3)c2c1 | -6 | -10 | 0 | i | x
COc1ccc(N2CCN(C(=O)CSc3ccc([N+](=O)[O-])cc3)CC2)cc1 | 10 | 60* | 0 | i | 33*
N#CC1C=Cc2c(ccc3ccccc23)N1C(=O)c1ccccc1 (stereo unspecified) | 20 | 20 | 2 | x | x
COc1cc(-n2c(C)nc3cc(C(=O)N4CC(C)CC(C)C4)ccc32)cc(OC)c1OC (stereo unspecified) | x | x | 0 | x | x
COc1ccc(/C=C/C(=O)OCC(=O)N(C)CC(=O)Nc2ccc(C)cc2)c(OC)c1 | -3 | 3 | 1 | i | x
Cc1cccc(N2C(=O)N3[C@H](c4ccc(F)cc4)[C@@H]4C(=O)N(C5CCCCC5)C(=O)[C@@H]4[C@]3(Cc3ccc(Cl)cc3)C2=O)c1 | -14 | 93* | 0 | i | 21
Cc1ccc(C(=O)NC2CCCCN(Cc3cccc(Cl)c3)C2=O)c(C)c1 (stereo unspecified) | x | x | 0 | x | x
O=C(Nc1nnc(-c2ccccc2Cl)s1)C1CCN(S(=O)(=O)c2ccc(Cl)cc2)CC1 | -12 | 72* | 0 | i | 9
COc1ccc(C(=O)/C=C/c2ccccc2)c(O)c1 | 12 | 6 | 0 | i | x
Cc1ccc(S(=O)(=O)N2CCN(C(=O)COC(=O)c3cc([N+](=O)[O-])ccc3NCCO)CC2)c(C)c1 | -6 | 71* | 1 | i | 74*
O=C(CSc1cccc2cccnc12)N/N=C/c1ccc(O)cc1 | 41 | -8 | -2 | i | x
O=C1Nc2cc(Cl)c(Cl)cc2N(O)N1c1ccc(Cl)c(Cl)c1 | 24 | 62* | 0 | i | 67*
Cc1ccc(-c2cc(C(F)(F)F)c(C#N)c(=O)[nH]2)cc1 | -4 | -9 | 8 | x | x
O=C(CCN1C(=O)/C(=C/c2ccccc2Cl)SC1=S)Nc1ccccc1C(=O)O | -16 | 71* | 0 | i | 77*
O=C(Nc1ccc(Cl)cc1)c1csc(-c2ccccc2)n1 | 26 | 61* | -1 | i | 59*
COc1cc2c(cc1NC(=O)COC(=O)[C@@H](NS(=O)(=O)c1ccccc1)C(C)C)oc1ccccc12 | 17 | 67* | -14 | i | -5
Cc1ccc(/C=C/C(=O)Nc2ccc(S(=O)(=O)Nc3cc(C)nc(C)n3)cc2)cc1 | -3 | -4 | 0 | i | x
COc1ccc([C@@H]2[C@@H]3C(=O)N(C(C)(C)C)C(=O)[C@@H]3[C@]3(Cc4ccc(Cl)cc4)C(=O)N(c4ccc(C)cc4)C(=O)N23)cc1 | 2 | 92* | 0 | i | 39
SMILES | PfGluPho inh | FAS TE block | KLK7 zymogen act | Neddyl block | FAS-TE inh conf
CC1CCCC(C)N1CCCNC(=O)c1ccc2c(c1)NC(=O)c1ccccc1S2 (stereo unspecified) | 8 | -6 | 0 | i | x
CC(CCc1ccccc1)NC(=O)c1cccc([N+](=O)[O-])c1 (stereo unspecified) | -5 | 62* | 1 | i | 70*
CSCC[C@H](NC(=O)c1ccc(Cl)c([N+](=O)[O-])c1)c1nc2ccccc2[nH]1 | 4 | 59* | 0 | i | 64*
CC(C)c1cc(=O)oc2c3c4c(cc12)CCCN4CCC3 | 19 | -8 | -15 | x | x
CCc1cc(=O)oc2cc(C)c(CN3CCCC3)c(O)c12 | 18 | 0 | -2 | i | x
CC1CN(c2oc(-c3cccs3)nc2C#N)CC(C)O1 (stereo unspecified) | -1 | -4 | 10 | i | x
Cc1nc(Sc2ccc(Cl)cc2)c(C#N)c(C)c1[N+](=O)[O-] | 24 | 64* | 0 | i | 21
Cc1ccc(Cl)cc1N1CCN(C(c2ccc(C#N)cc2)c2nnnn2C2CCCC2)CC1 (stereo unspecified) | -12 | 69* | 0 | i | -2
O=[N+]([O-])c1cccc(NC(=S)N2CCc3ccccc3C2)c1 | 34 | 51* | 0 | i | 23*
CS(=O)(=O)N(CC(=O)N/N=C/c1cc2c(cc1Br)OCO2)c1ccccc1Br | 7 | 23 | 0 | i | x
Cc1onc(-c2ccccc2)c1C(=O)NCc1ccco1 | -5 | -6 | 0 | i | x
COc1ccc2[nH]c3c(c2c1)CCN1C(=O)C(CC(=O)NCCC2=CCCCC2)C[C@H](C(=O)N2CCOCC2)[C@@]31CCC1CCCC1 (stereo partly specified) | -11 | 67* | 1 | i | 69*
Cc1nc2ccc([N+](=O)[O-])cc2c(=O)n1Cc1ccc(Cl)cc1 | -3 | 83* | 0 | i | 85*
O=C(c1ccc2c(c1)OCO2)N1CCC2(CC1)Oc1ccc(Cl)cc1C(=O)C21CC(c2ccccc2)=NO1 (stereo unspecified) | 1 | 54* | 1 | i | 6
Cc1cc2nc(/N=C(\N)NC(=O)N3c4ccccc4Sc4ccccc43)nc(C)c2cc1C | 9 | 62* | -2 | i | 14
CCOC(=O)C1CCCN(c2nc3c(C)cccn3c(=O)c2/C=C(\C#N)C(=O)NCc2ccco2)C1 (stereo unspecified) | 7 | 52* | 4 | i | 54*
O=C(CSc1nnc(-c2ccccc2)n1-c1ccc(Cl)cc1)NN=Cc1c[nH]c2ccccc12 | x | x | 0 | x | x
CC(C)c1ccc(S(=O)(=O)c2nnn3c2nc(NCC2CCCO2)c2ccccc23)cc1 (stereo unspecified) | -7 | 74* | x | i | 80*
O=C(Cc1cccc2ccccc12)N/N=C1\CCCc2ccccc21 | 2 | 2 | 1 | i | x
